Sampled rows, rich in hits. Any-hit rate of the full collection: about 3%.
Casp7 inh – allosteric or competitive inhibitors of human caspase-7 | 75,000 tested, 0.02% active | recombinant caspase-7, Ac-DEVD-AFC fluorescence rate | P55210 | Potency, µM (series often up to 57.5 µM), without a hit: at the top dose activity change, negative = inhibition, hits mostly inhibitors; active means well fitted inhibition curve with a large enough effect in the main read-out, with a control signal flat, not every such curve was filed as active; inconclusive means small, poorly fitted or top-dose-only effect, or a change in a side signal; further: % of control where 0% means no effect
TSHR ag – agonists of human thyroid stimulating hormone receptor | HEK293-CNG-TSHR cells (CNG channel as cAMP sensor), membrane potential dye, cAMP | 73,000 tested, 0.48% active | P16473 | Potency, µM (titrated, usually from 57.1 µM), for inactives: top-dose activation, usual class: activators | AID 926; active means well fitted activation curve with a large enough effect in the main read-out, with a control signal flat, not every such curve was filed as active; inconclusive means small, poorly fitted or top-dose-only effect, or a change in a side signal; inactive means no such curve, though single readings can be large or run the other way; % of control where 0% means no effect;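 further: the control signal comes from parental cells without the receptor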
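HEK 293 cells stably expressing TSHR and a modified CNG channel, with CNG-only parental cells as counterscreen, were preloaded 60 min at room temperature with membrane potential dye containing 100 uM RO 20-1724. Compound exposure was 30 min, and depolarization was read as fluorescence at 590 nm.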
15-hLO-2 inh – blocks human 15-lipoxygenase 2 activity | O15296 | purified 15hLO-2, xylenol orange hydroperoxide absorbance | Potency, µM (highest dose often 57.1 µM), inactives show at the highest dose activity change, negative = inhibition, actives largely listed as inhibitors | 110,000 tested, 0.56% active | AID 881; further: on the % scale 0 is the no-effect control and ±100 the full control effect; nearly all actives have a fitted effect of over 60% in size
Target sequence (O15296 whole entry, looked up): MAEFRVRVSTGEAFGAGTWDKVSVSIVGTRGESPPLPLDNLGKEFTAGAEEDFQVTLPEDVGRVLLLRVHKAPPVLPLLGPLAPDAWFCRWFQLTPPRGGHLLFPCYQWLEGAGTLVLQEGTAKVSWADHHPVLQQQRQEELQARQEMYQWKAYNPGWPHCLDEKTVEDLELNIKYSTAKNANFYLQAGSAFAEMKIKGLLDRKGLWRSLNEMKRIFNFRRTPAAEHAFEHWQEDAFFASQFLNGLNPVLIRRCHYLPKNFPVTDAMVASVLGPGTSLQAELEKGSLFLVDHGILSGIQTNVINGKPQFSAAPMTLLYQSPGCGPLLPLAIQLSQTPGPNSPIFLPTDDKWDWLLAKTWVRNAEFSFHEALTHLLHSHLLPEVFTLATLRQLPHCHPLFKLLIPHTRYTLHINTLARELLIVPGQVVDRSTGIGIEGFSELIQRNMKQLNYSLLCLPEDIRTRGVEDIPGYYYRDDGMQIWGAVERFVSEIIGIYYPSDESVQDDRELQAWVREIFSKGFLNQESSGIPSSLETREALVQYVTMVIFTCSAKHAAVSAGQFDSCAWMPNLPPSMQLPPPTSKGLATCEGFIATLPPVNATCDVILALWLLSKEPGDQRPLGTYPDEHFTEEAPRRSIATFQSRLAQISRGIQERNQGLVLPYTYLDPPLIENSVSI
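Purified human 15hLO-2 (50 nM final) preincubated with compounds 15 min at room temperature in 25 mM Hepes pH 7.5, 0.01% Triton X-100, then 45 uM arachidonic acid added for 90 min; hydroperoxide detected via ferrous/xylenol orange, 573/405 nm absorbance ratio.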
HEK293 cAMP ctrl – counter-screen for TSHR agonists: cAMP increase in parental HEK293; parental HEK293 CNG cAMP sensor, membrane potential fluorescence; Potency, µM (doses to about 57.1 µM), without a hit: at the top dose activation, usual class: activators; 73,000 tested, 2.5% active; further: % of control where 0% means no effect; nearly all actives have a fitted effect of over 55% in size
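Counterscreen for endogenous-receptor signalling: CNG-channel HEK 293 cells report cAMP rise by membrane depolarization. After 60 min dye equilibration with 100 uM RO 20-1724, compounds incubated 30 min before bottom-read fluorescence at 590 nm.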
Casp1 inh – caspase-1 (human) inhibition, allosteric or competitive. 75,000 tested, 0.03% active. Potency, µM (top dose mostly 57.5 µM), inactives show at the top dose activity change, negative = inhibition, usual class: inhibitors. Caspase-1 enzyme, Ac-WEHD-AFC fluorogenic rate. AID 900;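 further: plate controls were vehicle for no effect and no substrate for full effect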
15-hLO inh – blocks human 15-lipoxygenase activity; AID 887; Potency, µM (top dose mostly 57.1 µM), without a hit: at the highest dose activity change, negative = inhibition, usual class: inhibitors; purified 15hLO-1, xylenol orange hydroperoxide absorbance; P16050; 74,000 tested, 1.4% active; further: on the % scale 0 is the no-effect control and ±100 the full control effect; nearly all actives have a fitted effect of over 55% in size
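Hydroperoxide formed from arachidonic acid (50 uM) by purified human 15hLO-1 (40 nM) oxidizes ferrous iron, and the ferric-xylenol orange complex is read at 573 versus 405 nm. Compounds were preincubated 15 min; reaction ran 6 min at room temperature.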
The depositor's hits bear a star; ? = inconclusive; . = no result shown; [ ] = dose if it differs, or a comment. Unless noted, the call rests on the fitted dose curve; in most records, active means well fitted curve in the direction sought with a large enough effect; inconclusive means small, poorly fitted or top-dose-only effect, or another doubt; inactive means no such curve, though single readings can be large; an effect the other way counts as inactive or inconclusive. Potency means the concentration at half of the fitted maximal effect.

SMILES	Casp7 inh	TSHR ag	15-hLO-2 inh	HEK293 cAMP ctrl	Casp1 inh	15-hLO inh
COc1ccc(Cl)cc1C(=O)N(Cc1nc(-c2cccc(C)c2)no1)C(C)C	-4%	25µM*	0%	12%[11.4 µM]	-1%	?
O=C(CSc1nc2scc(-c3ccco3)c2c(=O)n1-c1ccccc1)NCC1CCCO1 (stereo not drawn)	-19%	32µM*	-19%	18%	-4%	?
CCC(c1nnnn1CCc1ccccc1)N(Cc1ccco1)Cc1cc2cc(C)cc(C)c2[nH]c1=O (stereo not drawn)	-18%	?	10%	13µM*	?	-24%
CC1(C)CC(=O)C2=C(C1)OC(N)=C(C#N)C2C#Cc1ccccc1 (stereo not drawn)	-5%	18%	-8%	4%	-4%	-27%
COCc1cc(CN2CCCC2)c(O)c2ncccc12	-6%	-3%	43%	0%	-6%	2.5µM*
C[C@@H](C(=O)NCc1cccc2ccccc12)[C@H]1C[C@]1(C)[C@H](NC(=O)OCc1ccccc1)c1ccccc1	0%	4%	2%	20%	0%	.
CC(C)CC(c1nnnn1C1CCCC1)N1CCN(C(=O)c2ccco2)CC1 (stereo not drawn)	0%	?	2%	7.9µM*	1%	-3%
CCOC(=O)C1C(=O)NC(N2CCCCC2)=NC1c1ccccc1 (stereo not drawn)	-1%	9%	0%	2%	-1%	7%
C[N@+]1(CCC(=O)c2ccccc2)CC[C@H]2CC[C@H](C2)C1	3%[11.5 µM]	-2%[11.4 µM]	-5%[11.4 µM]	3%[11.4 µM]	-1%[11.5 µM]	3%[11.4 µM]
CCOc1ccccc1-n1c(SCC(=O)Nc2nccs2)nnc1-c1ccoc1C	-3%	?	8%	13µM*	-3%	-5%
CCc1ccc(S(=O)(=O)Nc2ccc(O)c(C(=O)O)c2)cc1	1%	6%	.	1%	0%	-6%
Cc1csc(SCC(=O)Nc2cccc3nsnc23)n1	-14%	?	8%[11.4 µM]	20µM*	-14%	-23%
COc1ccc(-n2c(SCc3nnc(-c4ccccc4)o3)nnc2-c2ccccc2)cc1	-6%	?	-5%	20µM*	-2%	-4%
CN1/C(=C\C(=O)COC(=O)C2COc3ccccc3O2)C(C)(C)c2ccccc21 (stereo not drawn)	-9%	16%	10%	3%	-11%	-13%
O=C(Nc1ccccc1)c1nnsc1S(=O)c1ccc(Cl)cc1 (stereo not drawn)	.	.	1.3µM*	.	.	.
COC(=O)c1ccc(CCc2cc(O)ccc2O)cc1	3%[11.5 µM]	1%[11.4 µM]	12%[11.4 µM]	-9%[11.4 µM]	-1%[11.5 µM]	1.6µM*
N#CC1=C(N)Oc2cc(Nc3ccccc3)ccc2C1c1ccncc1 (stereo not drawn)	.	.	52%	.	.	.
CCCC/C=C/C(NC(=O)CCc1ccccc1)c1ccccc1 (stereo not drawn)	-3%	?	7%	10µM*	1%	.
c1ccc(-c2nc(-c3ccncc3)no2)cc1	-1%	2%	32%	5%	1%	7%
C[N+](C)(C)CCC(=O)c1cccc2ccccc12	-2%	?	?	?	1%	?
Cc1ccc2oc(=O)c3c4cc(O)c(O)c(C)c4oc3c2c1	-11%	.	?	.	-6%	.
CC(C)[C@@H]1NC(=O)[C@H](CCCCN)NC(=O)[C@H](Cc2c[nH]c3ccccc23)NC(=O)[C@H](Cc2ccc(O)cc2)NC(=O)[C@H](C)N(C)C(=O)[C@H](Cc2ccccc2)NC1=O	2%	3%	14%	3%	2%	-8%
CCCn1c(NC(=O)c2ccc(Cl)c(S(=O)(=O)N3CCCC3)c2)nc2ccccc21	-6%	?	56%	16µM*	-4%	14%
CC(=O)NCCNc1ncncc1-c1ccc(N(C)C)cc1	-3%	3%	-8%	-4%	-1%	13µM*
CN1CCN(c2ncc3nc(-c4cc(F)cc(F)c4)c(=O)n(CCC#N)c3n2)CC1	?	-6%	20µM*	6%	.	49%
SMILES	Casp7 inh	TSHR ag	15-hLO-2 inh	HEK293 cAMP ctrl	Casp1 inh	15-hLO inh
CCOc1cc(CN2CCSCC2)ccc1O	1%	?	-4%	0.032µM*	0%	2%[11.4 µM]
CN(C)CCNC(=O)c1ccc(-n2c(=O)c(=O)[nH]c3ccccc32)cc1	-1%	-4%	.	-1%	1%	0%
COc1ccccc1-c1nnc2sc(-c3cc4ccccc4o3)nn12	-1%	?	11%	25µM*	0%	-4%
O=C(O)CCNc1ncnc2nc[nH]c12	-1%[11.5 µM]	2%[11.4 µM]	-5%[11.4 µM]	6%[11.4 µM]	-1%[11.5 µM]	-4%[11.4 µM]
CC(C)C(c1nnnn1C1CCCC1)N1CCc2ccccc21 (stereo not drawn)	2%	?	-13%	?	-1%	1%
O=C(CSc1nnnn1Cc1ccccc1)c1ccccc1	2%	?	3%	32µM*	-1%	-1%
CN1CCN(c2ncc3nc(-c4cccs4)c(=O)n(-c4ccccc4)c3n2)CC1	?	-9%	5%	7%	.	-10%
CC(=O)OC[C@@H]1O[C@H](C/C=N\O[C@@H](C)CN2CCCCc3nc(C)c(C)cc32)C=C[C@@H]1OC(C)=O	0%[11.5 µM]	?	.	?	-4%[11.5 µM]	-9%[11.4 µM]
Cc1cccc(OCCSc2cc(C)nc(N)n2)c1	-4%	?	27%	32µM*	-14%	-5%
COc1ccc(N2CCN(C(=O)CSc3ccccc3)CC2)cc1	1%	-6%[11.4 µM]	-4%	-1%[11.4 µM]	-1%	0%[11.4 µM]
O=C(O)CCc1c2ccc(=O)c(O)c-2oc2c(O)c(O)ccc12	-20%[11.5 µM]	-4%[11.4 µM]	?	2%[11.4 µM]	-5%[11.5 µM]	3.2µM*
COc1ccc(C(=O)CSc2nnnn2Cc2ccccc2)cc1	7%	16%	1%	22%	-4%	-2%
COCOc1cc(OC)ccc1C(=O)/C=C\c1ccc2c(c1)OCO2	-1%[11.5 µM]	?	.	?	-3%[11.5 µM]	-2%[11.4 µM]
COC(c1ccccc1)C(C)C(OC)C(C)C(OC)C(C)C(C)=O (stereo not drawn)	-1%[11.5 µM]	22%[11.4 µM]	.	3%[11.4 µM]	-1%[11.5 µM]	5%[11.4 µM]
